Myeloid diff 2: induction of myeloid progenitor differentiation, primary screen, cell-based, flow cytometry, MLPCN library. calls only at 10 µM. actives 1% (n = 360,000). AID 624256, 2012. ER-HoxA9 myeloid progenitors, lysozyme-GFP differentiation;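 active means normalized GFP-positive differentiation at or above the plate's own cutoff, the solvent-only control mean plus 3 SD; inconclusive means no clear call, values can overlap the other calls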;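 further: cells exposed to compound for four days before flow analysis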
ABCB6 inh MLPCN: ABCB6 transporter inhibitors, primary screen, K562-ABCB6 cells, flow cytometry, MLPCN library; ATP-binding cassette sub-family B member 6 (Homo sapiens), Q9NP58; K562-ABCB6 porphyrin accumulation, 1 h; stronger effect = lower value; fluorescence ratio to DMSO, % at 10 µM; actives 0.19% (n = 360,000); AID 602162, 2011;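 active means fluorescence ratio to DMSO below 75%, the collection mean minus 3 SD; inconclusive means too few cells collected in the well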;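 further: signal is porphyrin accumulated inside mitochondria; 100% equals median channel fluorescence of DMSO control wells; lower ratio means ABCB6 inhibition with less porphyrin fluorescence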
Target sequence (Q9NP58 whole entry, looked up): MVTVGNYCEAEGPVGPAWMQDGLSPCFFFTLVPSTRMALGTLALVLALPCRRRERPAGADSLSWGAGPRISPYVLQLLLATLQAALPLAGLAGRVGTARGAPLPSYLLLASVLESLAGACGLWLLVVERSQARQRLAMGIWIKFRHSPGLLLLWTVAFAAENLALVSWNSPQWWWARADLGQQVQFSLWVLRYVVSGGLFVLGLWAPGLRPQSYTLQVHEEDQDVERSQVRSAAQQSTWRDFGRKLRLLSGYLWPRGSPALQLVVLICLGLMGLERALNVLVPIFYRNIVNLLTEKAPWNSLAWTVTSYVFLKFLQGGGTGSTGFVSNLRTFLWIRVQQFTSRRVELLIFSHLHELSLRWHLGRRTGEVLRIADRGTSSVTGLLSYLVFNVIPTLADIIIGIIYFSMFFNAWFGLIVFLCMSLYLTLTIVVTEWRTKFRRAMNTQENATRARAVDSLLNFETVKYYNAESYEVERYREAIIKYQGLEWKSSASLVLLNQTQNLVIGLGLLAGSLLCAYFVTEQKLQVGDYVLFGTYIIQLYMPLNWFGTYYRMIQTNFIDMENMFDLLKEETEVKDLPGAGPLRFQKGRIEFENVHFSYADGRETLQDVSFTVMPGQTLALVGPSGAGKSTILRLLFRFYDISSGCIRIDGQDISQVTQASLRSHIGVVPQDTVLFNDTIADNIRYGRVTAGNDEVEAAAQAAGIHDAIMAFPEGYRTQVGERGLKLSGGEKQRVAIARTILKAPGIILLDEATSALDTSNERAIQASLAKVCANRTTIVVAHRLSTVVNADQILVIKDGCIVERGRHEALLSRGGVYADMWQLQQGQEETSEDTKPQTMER
Granule exo inh: LAMP-1 surface exposure blockers, TALL-104 cells – cell-based, flow cytometry, MLPCN library, primary screen; TALL-104 LAMP-1 surface exposure; cells stimulated with thapsigargin and PMA; inhibition, % at 10 µM; actives 0.66% (n = 360,000); AID 651702, 2012;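 active means inhibition above about 55%, limit read from the data; inconclusive means no clear call, values can overlap the other calls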
ABCB6 blocker 1: ABCB6 transporter inhibitors, confirmation, K562-ABCB6 cells, flow cytometry, cherry pick 1. shares compounds with ABCB6 inh MLPCN. K562-ABCB6 porphyrin accumulation, 1 h; stronger effect = lower value. ratio response (% of DMSO), % at 10 µM. 700 tested, under 10 active;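 active means repeat-averaged ratio response below 75% of DMSO, the collection mean minus 3 SD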;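 further: median porphyrin fluorescence at 575 nm with 488 nm excitation from mitochondria; lower ratio means less porphyrin signal so ABCB6 inhibition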
* marks the source's active call; other numbers are inactive results; i = inactive; ? = inconclusive; / = not tested or not shown. Compounds with a hit are over-represented: about 1.8% of the library has one in this group of screens.

SMILES	Myeloid diff 2	ABCB6 inh MLPCN	Granule exo inh	ABCB6 blocker 1
Cc1cccc(C(=O)Nc2c(C#N)c(C)c(C)n2Cc2ccccc2)c1	i	106	-1	/
OCCOCCn1c(CCNc2nc(-c3ccc(F)cc3)cs2)nc2cc(C(F)(F)F)ccc21	i	73*	4	100
COc1cc(NC(=O)c2ccc(S(=O)(=O)N(C)c3ccccc3)cc2)cc(OC)c1	i	97	6	/
O=C(NCc1ccc(F)cc1F)[C@@H]1CCCN1C(=O)[C@@H]1CCCN1C(=O)c1ccc(Cl)cc1	i	101	-7	/
COC(=O)COc1cccc(NC(=O)c2ccccc2)c1	i	74*	2	100
Cc1c(C#N)c(NC(=O)C(C)C)n(Cc2ccccc2)c1C	i	74*	-7	103
O=C(Nc1ccc([N+](=O)[O-])cc1)c1ccc(S(=O)(=O)N2CCCC2)cc1	i	73*	-10	100
C#CCOc1ccccc1CNC1CCN(Cc2ccccc2)CC1	i	57*	48	98
CCC(C)c1c(O)nc(SCC(=O)N2CCCCC2)[nH]c1=O (centres undefined)	i	52*	-1	99
CC(=O)c1ccc(S(=O)(=O)NCc2cccnc2)cc1	i	73*	-2	98
Cc1cccc(NS(=O)(=O)c2cn(C)c(=O)n(C)c2=O)c1C	i	94	4	/
Cc1ccc2[nH]c(C(=O)O)c(-c3ccccc3)c2c1	i	96	-3	/
O=C(COC(=O)CSc1ccc(Cl)cc1)Nc1ccc2[nH]c(=O)[nH]c2c1	i	97	-3	/
O=c1c(Cc2c(F)cccc2Cl)c(O)ccn1CCc1ccccn1	i	94	4	/
CCN(C[C@H]1N[C@@](C)(C(=O)OC)[C@H]2C(=O)N(C)C(=O)[C@@H]12)C(=O)C1CCCCC1	i	97	0	/
COc1ccccc1Oc1nc2c(c(=O)n(Cc3ccccc3F)c(=O)n2C)n1C	i	74*	-1	98
Cc1ccc(NC(=O)CN(C)C(=O)CSc2nccn2C)cc1	i	89	-2	/
CC(CN1CCCC1)OC(=O)COc1ccccc1 (centres undefined)	i	72*	2	99
CCOc1cc(CNc2ncnc3nc[nH]c23)ccc1OC	i	73*	-5	100
Cc1cc(C)n2c(SCC(=O)Nc3cccc(S(N)(=O)=O)c3)nnc2n1	i	97	2	/
COc1cc(/C=C/C(=O)O)cc(S(=O)(=O)Nc2ccccc2C(=O)NCc2ccco2)c1OC	i	93	-26	/
CCOc1ccccc1NC(=O)Nc1cccc(NC(C)=O)c1	i	97	-1	/
CC(C)NC(=O)c1ccc(COc2cccc3ccccc23)o1	i	98	1	/
Cn1c(=O)c2c(nc(C(O)c3ccccc3)n2C)n(C)c1=O (centres undefined)	i	95	13	/
Cc1nc2c(Br)c3nc(C(F)(F)F)[nH]c3c(Br)c2[nH]1	i	103	-8	/
SMILES	Myeloid diff 2	ABCB6 inh MLPCN	Granule exo inh	ABCB6 blocker 1
O=C(CCS(=O)(=O)Cc1ccc(Cl)cc1)NCCc1ccccc1	i	95	0	/
O=C(COC(=O)C1CC(=O)N(Cc2ccccc2)C1)Nc1cccc([N+](=O)[O-])c1 (centres undefined)	i	100	0	/
O=C(CNC(=O)c1ccc(C(F)(F)F)cc1)NC1CC1	i	92	-26	/
CCC1(CC)NC(=O)N(CC(=O)OC(C)C(=O)Nc2cc([N+](=O)[O-])ccc2OC)C1=O (centres undefined)	?	96	-3	/
O=C(c1ccc(S(=O)(=O)Cc2cc(F)ccc2F)c([N+](=O)[O-])c1)N1CCCC1	i	91	6	/
Cc1cc(C)c2c(N)c(C(=O)c3ccccc3)sc2n1	i	97	6	/
O=C(c1ccco1)N1CCC(c2nc3c(nnn3Cc3ccccc3Cl)c(=O)[nH]2)CC1	i	97	9	96
Cc1cc(C)cc(CC(=O)N2CCC2(C)C(=O)NS(=O)(=O)c2ccc(C#N)cc2)c1 (centres undefined)	i	93	6	103
COc1ccc(Cl)cc1C(=O)NCc1ccco1	i	96	6	/
COc1cccc(C(=O)Nc2ccccc2F)c1	i	96	-1	/
OC(COc1ccc(Br)cc1)Cn1ccnc1 (centres undefined)	i	74*	1	99
CN(C)CCNc1ccc2ncn3c4ccc(O)cc4c(=O)c1c23	/	246	-5	/
CC(C)c1ccc(NC(=O)N2CCc3ccccc3C2)cc1	i	91	-1	/
Cc1cc(C(=O)COc2ccc(F)cc2Br)c(C)n1C	i	99	0	/
O=C(NCc1ccccc1)c1cc(-c2cccs2)on1	i	62*	-1	101
COc1cc2[nH]c(=S)nc(NC3CCCCCC3)c2cc1OC	i	73*	-1	99
COC(=O)c1ccc(NC(=O)COc2ccc(S(=O)(=O)N3CCCCC3)cc2)cc1	i	70*	1	97
O=C(CCCCCn1c(=S)[nH]c2cc3c(cc2c1=O)OCO3)N1CCN(c2ccccc2)CC1	i	98	-12	/
CC(Sc1nc2ccccc2[nH]1)C(=O)Nc1ccccc1F (centres undefined)	i	97	-3	/
COC1OC(c2ccccc2)=C(c2ccc(C(N)=O)cc2)c2ccc(F)cc21 (centres undefined)	i	99	0	/
CCOC(=O)N1CCN(CC(=O)Nc2ccc(C)cc2)CC1	i	72*	6	96
COc1ccc(/C=C/C(=O)NC(=S)NNC(=O)c2c(-c3ccccc3)noc2C)cc1	i	97	-2	/
Cc1ccccc1S(=O)(=O)N(C)C[C@@H]1OCc2cnnn2CCCC(=O)N([C@@H](C)CO)C[C@H]1C	i	101	5	/
O=C(CN1CCCCC1)Nc1cccc(Br)c1	i	69*	-6	98
CN1C(C(=O)NCCc2cccs2)CC2Cn3c(nc4cc(Cl)c(Cl)cc43)C21 (centres undefined)	i	98	17	/
SMILES	Myeloid diff 2	ABCB6 inh MLPCN	Granule exo inh	ABCB6 blocker 1
C=CCn1c(C)cc(-c2csc(NC(=O)C3=COCCO3)n2)c1C	i	108	3	/
COC(=O)[C@H](CCSC)NS(=O)(=O)c1ccccc1Br	i	96	-9	/
Cc1ccc(C)c(Cn2nnc3c(=O)[nH]c(C4CCN(C(=O)c5ccco5)CC4)nc32)c1	i	102	8	102
COc1ccccc1OCc1nnc(SCC(=O)c2cc(Cl)ccc2OC)o1	i	68*	5	98
Cc1ccc(-n2ncc3c(NCc4ccco4)ncnc32)cc1C	i	98	2	/
Cc1cc(=O)oc2cc(OCC(=O)NC3(C#N)CCCCC3)ccc12	i	99	-1	/
O=C(Cc1cccc(C(F)(F)F)c1)Nc1ccc(S(=O)(=O)N2CCCC2)cc1	i	102	30	/

Bioassay records as filed in PubChem BioAssay.
